ATXN2 expr inh: reduces ATXN2 reporter expression in HEK-293 cells; HEK-293 ATXN2-luciferase reporter, luminescence, 24 h; Potency, µM (doses to about 57 µM), without a hit: at the top dose activity change, negative = inhibition, most hits filed as inhibitors; 0.72% of 360,000 active; further: on the % scale 0 is the no-effect control and ±100 the full control effect; nearly all actives have a fitted effect of over 55% in size
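qHTS (up to 57 uM final) was run with 24 h compound exposure of reporter cells at 37 °C. Each well was multiplexed: SteadyGlo luminescence measured ATXN2-luciferase expression after a fluorogenic Gly-Phe-AFC viability readout (25 uM final).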
RORg inh: inhibitors of mouse ROR gamma transcriptional activity. P51450. Drosophila S2 Gal4-RORgamma UAS-luciferase reporter, 20 h. Potency, µM (top dose mostly 53.6 µM), inactives show at the highest dose activity change, negative = inhibition, hits mostly inhibitors. 5.4% of 310,000 active; further: on the % scale 0 is the no-effect control and ±100 the full control effect; nearly all actives have a fitted effect of over 60% in size
Target sequence (P51450 whole entry, looked up, the tested form may be a part): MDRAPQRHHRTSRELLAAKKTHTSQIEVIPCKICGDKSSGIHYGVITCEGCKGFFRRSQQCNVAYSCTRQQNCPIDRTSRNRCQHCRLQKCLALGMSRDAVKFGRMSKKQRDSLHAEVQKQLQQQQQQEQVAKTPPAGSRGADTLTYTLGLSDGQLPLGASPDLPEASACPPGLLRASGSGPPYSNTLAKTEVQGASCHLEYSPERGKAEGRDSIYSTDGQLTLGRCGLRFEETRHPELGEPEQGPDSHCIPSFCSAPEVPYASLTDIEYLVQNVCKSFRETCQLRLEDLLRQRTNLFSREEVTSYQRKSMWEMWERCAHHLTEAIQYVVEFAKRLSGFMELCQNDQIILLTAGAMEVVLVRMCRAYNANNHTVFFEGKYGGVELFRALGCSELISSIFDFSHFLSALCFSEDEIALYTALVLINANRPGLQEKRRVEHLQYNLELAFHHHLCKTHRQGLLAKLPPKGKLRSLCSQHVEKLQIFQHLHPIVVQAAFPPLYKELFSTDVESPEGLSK
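Compounds are pin-transferred onto Drosophila Schneider cells expressing a copper-inducible Gal4–ROR gamma transactivation domain fusion. After 1 hr, copper sulfate is added to 700 uM final; luciferase is read 20 hr later.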
ATXN viability: reduces viability in counter-screen for ATXN expression inhibitors. 0.49% of 400,000 active. S2 cells (HEK-293 line with an ATXN2-luciferase reporter) viability, CellTiter-Fluor protease fluorescence, 24 h. Potency, µM (titrated, usually from 56.7 µM), most hits filed as cytotoxic; further: nearly all actives have a fitted effect of over 40% in size
TGFb inhibitor: TGF-b pathway inhibition; HepG2 CAGA-GFP TGF-b/SMAD3 reporter, GFP fluorescence, 18 h; TGF-beta stimulated, 500 pg/mL final; Potency, µM (series often up to 46.1 µM), without a hit: top-dose activity, negative = inhibition, actives largely listed as inhibitors; 1.2% of 410,000 active; further: on the % scale 0 is the no-effect control and ±100 the full control effect; nearly all actives have a fitted effect of over 65% in size
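First, reporter cells (HEPG2 CAGA-GFP) rested 2 h at 37 degrees C. Next, compounds were pinned in and TGF-beta added to 500 pg/mL final. After 18 h, GFP was imaged per cell and summed per well.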
VP16 counter: Gal4-VP16 reporter inhibition counter-screen. Drosophila S2 Gal4-VP16 UAS-luciferase, luminescence, 20 h. Potency, µM (series often up to 53.6 µM), for inactives: at the highest dose activity, negative = inhibition, usual class: inhibitors. 3.5% of 310,000 active;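 further: Gal4-VP16 expression switched on by copper sulfate through the metallothionein promoter; on the % scale 0 is the no-effect control and ±100 the full control effect; nearly all actives have a fitted effect of over 50% in size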
HepG2 viability: HepG2 cytotoxicity, counter-screen for TGF-b inhibitors | Potency, µM (series often up to 46.1 µM), without a hit: at the highest dose activity change, negative = cytotoxicity, hits mostly cytotoxic | 0.76% of 410,000 active | HepG2 CAGA-GFP viability, ATP luminescence, 18 h
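CellTiter-Glo luminescence gave cytotoxicity after 18 hours at 37 degrees C. The cells were HepG2 CAGA-GFP in 1% FBS DMEM, stimulated with 500 pg/mL TGF-beta after compound addition. %Activity was normalised to no-cell wells (complete cell-killing) and DMSO (no toxicity), and curves were fitted and classified.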
* = called active by the depositor; i = inactive; ? = inconclusive; nt = no result shown; [ ] = another dose, or the depositor's remark. Sampled rows, rich in hits. Any-hit rate of the full collection: about 6.1%. The call rests on the fitted dose curve; in most records, active means well fitted curve in the direction sought with a large enough effect; inconclusive means small, poorly fitted or top-dose-only effect, or another doubt; inactive means no such curve, though single readings can be large; an effect the other way counts as inactive or inconclusive. Potency means the concentration at half of the fitted maximal effect.

SMILES | ATXN2 expr inh | RORg inh | ATXN viability | TGFb inhibitor | VP16 counter | HepG2 viability
COc1cccc(CNC(=O)c2c(OC)cc(=O)n3c2CCN(C(=O)C2CC24CCCCC4)CC3)c1 (stereo not given) | nt | nt | i | nt | nt | nt
COCC(=O)N1CCC(Oc2ccc(C(=O)NCCc3ncccc3C)cc2)CC1 | -3.3% | 0.0% | i | ? | -15.1% | -27.7%
Cc1cccc(N2CCN(C(=O)C3CCC(CNS(=O)(=O)c4cccs4)CC3)CC2)c1C (stereo not given) | ? | ? | ? | -24.9% | 11.2µM* | -7.3%
COc1cc(/C=C2\C(=O)ON=C2c2ccccc2)cc(Cl)c1O | ? | ? | ? | 0.6% | 12.6µM* | -0.9%
C=CCc1cccc2cc(C(=O)Nc3ccc(CC(=O)O)cc3)c(=O)oc12 | -37.3% | 3.98µM* | i | -28.9% | ? | 0.2%
COc1cccc(-c2nc(N(C)Cc3ccco3)c3ccccc3n2)c1 | nt | 12.3% | nt | nt | 3.7% | nt
O=C(Cc1ccccc1)N/N=C/c1cc(Br)cc(Br)c1O | ? | 0.794µM* | i | 0.0% | 1.58µM* | -20.1%
COc1cc(Nc2c3ccccc3nc3ccccc23)cc(OC)c1OC | ? | -10.1% | 17.8µM* | ? | ? | -76.3%
Cc1c(Cl)cccc1NC(=O)CN1C(=O)COc2ccc(S(=O)(=O)Nc3ccccc3)cc21 | -9.0% | nt | ? | 10µM* | nt | -19.7%
CC(=O)Nc1nnc(-c2c(-c3c(Cl)cccc3Cl)noc2C)o1 | 1.6% | 10µM* | i | -2.5% | ? | -36.6%
COc1ccc(C(C)=O)c(O)c1 | 15.3µM* | -35.4% | nt | nt | -0.3% | nt
Cc1cccc2nc(CSc3nc4ccccc4[nH]3)cn12 | 10.6% | -21.7% | i | -3.6% | -0.2% | 4.6%
CC(=O)Nc1ccc(NC(=O)c2cc3c(=O)n(Cc4cccnc4)ccc3nc2C)cc1 | 12.6% | nt | i | -2.2% | nt | 17.8µM*
CCN1CCN(c2cc(C)c3cc(NC(=S)N4CCN(c5ccccc5F)CC4)ccc3n2)CC1 | -16.4% | 12.6µM* | ? | ? | ? | -21.4%
CCc1cc(C(=O)NNC(=S)NCC2CCCO2)cs1 (stereo not given) | 9.8% | 15.8µM* | i | 0.0% | -4.7% | 1.0%
Cc1ccc(C(=O)Sc2cccccc2=O)cc1 | ? | 1.78µM* | nt | 0.891µM* | 2.24µM* | 1.41µM*
C=C1NN(Cc2ccccc2)C(=O)N1c1ccc(OC)cc1 | nt | nt | nt | 19.9% | nt | 5.9%
CC1(C)O[C@@H]2O[C@H]([C@H](O)CO/N=C3/[C@H]4O[C@@H]4[C@@H](O)[C@H]4[C@H]3CCn3c(=O)n(-c5ccccc5)c(=O)n34)[C@@H](O)[C@@H]2O1 | nt | 18.7%[10 µM] | nt | nt | 3.1%[10 µM] | nt
CCOC(=S)SCC(=O)Nc1nc(-c2ccc(Br)cc2)cs1 | ? | 5.01µM* | ? | ? | 6.31µM* | -42.9%
COc1ccc(S(=O)(=O)NCCc2csc(-c3cccc(F)c3)n2)cc1OC | -24.0% | nt | i | ? | nt | -13.1%
CCc1ccc(NC(=S)NC(=O)CC(C)C)cc1 | 42.0% | 1.12µM* | ? | -10.6% | 1µM* | -23.9%
Cc1cccc(OCC(=O)Nc2ccc(O)c(-c3nc4ccccc4o3)c2)c1 | nt | nt | nt | 5.0% | nt | 6.3%
Cc1cccc(C(=O)NC2(C(F)(F)F)N=C(c3ccccc3)N(Cc3ccccc3)C2=O)c1 (stereo not given) | -0.5% | nt | i | -6.6% | nt | -0.2%
CC(C)CN1C(=O)/C(=C/c2ccco2)NC1=S | 12.2% | ? | i | -21.9% | ? | -22.1%
CC(C)(C)CC(=O)Nc1nnc(C(F)(F)F)s1 | 1.1% | ? | i | -1.0% | 8.8% | -16.8%
SMILES | ATXN2 expr inh | RORg inh | ATXN viability | TGFb inhibitor | VP16 counter | HepG2 viability
Cc1cccc(C(=O)NC(C(=O)Nc2nc(-c3ccccn3)cs2)C(C)C)c1 (stereo not given) | nt | 7.94µM* | ? | ? | ? | -6.5%
Cc1ccc(NC(=S)NNC(=O)C2CC2c2ccc(C)cc2)cc1 (stereo not given) | -1.4% | 11.2µM* | i | 14.4% | ? | 3.4%
COCCCNC(=O)CNC(=S)N(Cc1ccccc1F)C1CCCCC1 | -4.2% | 7.5% | i | -1.7% | 7.3% | -1.3%
COC(=O)Sc1nnc(-c2ccc(Br)cc2)o1 | nt | 17.8µM* | nt | nt | 6.8% | nt
Cc1ccc(C2C3=C(CC(C)(C)CC3=O)NC3=C2C(=O)c2ccccc23)cc1 (stereo not given) | -21.2% | 13.4% | ? | -4.7% | ? | 3.2%
COc1ccc(-c2cn[nH]c2-c2ccc(OCc3ccc(F)cc3)cc2O)cc1OC | ? | 1.58µM* | ? | 14.1µM* | 3.55µM* | -30.4%
COCCOC(=O)C1=C(C)NC2=C(C(=O)CC(c3ccccc3OC)C2)C1c1cccc(O)c1 (stereo not given) | 85.1% | nt | nt | nt | nt | nt
Cc1ccccc1NC(=O)Cn1c(=O)oc2cc(Br)ccc21 | nt | nt | nt | -7.9% | nt | -18.0%
COc1ccc(C(=O)O/N=C(\N)c2ccccc2)c(OC)c1 | nt | 4.47µM* | ? | 3.4% | 8.91µM* | -0.8%
CC1C(c2ccccc2)N(C)C(c2ccccc2)C(C)C1(O)C#Cc1ccccc1 (stereo not given) | -30.1% | 15.8µM* | ? | 11.2µM* | ? | -31.5%
CC(C)CCCCCCNC(=S)Nc1ccc(S(=O)(=O)N2CCOCC2)cc1 | ? | ? | ? | 20µM* | ? | -65.2%
Fc1ccc(-c2nc(-c3cccs3)c(-c3cccs3)[nH]2)cc1 | nt | nt | nt | -26.3% | nt | -21.2%
CC(C)COc1ccc(C(=O)OCCN2CCCCC2)cc1 | 11.5% | 18.8% | i | -1.0% | -11.3% | -2.2%
Cc1ccc(N2CC(c3nnc(NC(=O)c4ccco4)s3)CC2=O)cc1C (stereo not given) | 4.0% | nt | i | -39.1% | nt | 3.5%
COc1ccc(CNC(=S)Nc2ccccc2)cc1Cl | -22.1% | ? | i | ? | ? | -26.7%
O=C(NCc1ccccn1)c1ccc(/C=N/O)nc1 | -7.2% | -6.5% | i | 43.5% | -10.4% | 8.0%

Compound activity as filed in PubChem BioAssay.
